± gives the uncertainty stated by the source.

The assay has as its system HEK293T-Rex XBP1-RLuc. Description: XBP1-RLuc splicing reporter activation, triplicate, relative to 500 nM thapsigargin (% of thapsigargin); higher = stronger IRE1/XBP1s reporter activation. The note with it: 6.8 µM; 18 h; screen: confirmation. As for the experimental part:
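HEK293T-Rex cells stably expressing the ERSE-firefly luciferase (BiP promoter, ATF6-preferring) or XBP1-splicing Renilla luciferase (IRE1/XBP1s) reporter, 1536-well plates, compound at 6.8 µM for 18 hr at 37 °C; luminescence read […] and expressed as % activation = 100*(compound - median DMSO)/(median 500 nM thapsigargin - median DMSO). Primary screen was single-pass; confirmation screen in triplicate (mean ± SD).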
As for `COc1ccc(C2C=C3Oc4ccccc4N=C3NN2)cc1` (stereo not given), the “XBP1-RLuc splicing reporter activation” value amounted to 4.19 ± 0.13.
Regarding `Cc1cc2nc(/C(C#N)=C/c3ccco3)[nH]c2cc1C`, the “XBP1-RLuc splicing reporter activation” value is 4.3 ± 0.47.
Consider `Oc1ccccc1/C=N\Nc1nc2ccccc2o1`, for which the “XBP1-RLuc splicing reporter activation” value stood at 19.1 ± 1.9.
The value for `O=C(N/N=C\c1ccccc1[N+](=O)[O-])c1[nH]nc2c1CCc1ccccc1-2` was 3.05 ± 1.7.
The result for `Cn1c(-c2cccc(Cl)c2)cnc1NC(=O)c1ccccc1` reads 2.86 ± 0.72.
The value for `O=C(NCCc1ccc(O)cc1)c1ccc2nc(-c3csc4ccccc34)sc2c1` was 18.8 ± 1.8; that for `CCOc1ccc(NC(=O)c2cccc(F)c2)c([N+](=O)[O-])c1` was 1.77 ± 2.1; that for `COc1ccc(C2=Nn3c(nnc3-c3ccc(OC)cc3)SC2)cc1` was 10.4 ± 1.3.
As for `Cc1ccc(O)c(-c2cc(-c3ccc(F)cc3)n[nH]2)c1`, the “XBP1-RLuc splicing reporter activation” value was determined as 3.17 ± 2.6.
The result for `CCOc1cc(/C=C2/NC(=O)N(Cc3ccc(F)cc3)C2=O)ccc1O` reads 33.6 ± 2.1.
Regarding `C(=C\c1ccccc1)/C=N/Nc1nc2ccccc2[nH]1`, the “XBP1-RLuc splicing reporter activation” value was 5.21 ± 0.2.
The result for `C=CCNC(=O)c1cc(-c2ccccc2)on1` reads 5.5 ± 0.76; that for `CCN(CC)c1ccc2cc(-c3nc4ccccc4n3C)c(=O)oc2c1`, 9.31 ± 0.79; that for `CCc1cc2c(=O)c(-c3ccc4c(c3)OCCO4)coc2cc1OC`, 12.2 ± 0.77.
The result for `CN(C)/C=N/C1=C(C#N)C(c2ccc3c(c2)OCO3)c2ccc3ccccc3c2O1` (stereo not given) reads 1.3 ± 3.6; that for `O=c1/c(=C/c2ccc(O)c(O)c2)sc2nc3ccccc3n12`, 6.32 ± 0.52.
The value for `Cc1cc(C)c(OCC(=O)N/N=C/c2ccc(O)c(O)c2)c(Br)c1` was 17.1 ± 1.1; that for `O=C(N/N=C/c1ccc(Cl)cc1Cl)c1ccc(O)c(O)c1` was 10.6 ± 0.64.
For the molecule `N#Cc1ccc(-c2cccs2)nc1SCc1ccccn1`, the “XBP1-RLuc splicing reporter activation” value stood at 0.766 ± 2.5.
As for `Cc1ccc(O)c(NC(=O)CSc2n[nH]c(C)c2[N+](=O)[O-])c1`, the “XBP1-RLuc splicing reporter activation” value stood at 16.6 ± 2.4.
For the molecule `COc1cccc(/C=N/NC(=O)c2n[nH]c3c2CCCC3)c1`, the “XBP1-RLuc splicing reporter activation” value was 2.73 ± 0.56.
The result for `O=C1/C(=C/c2ccc(O)c(O)c2)Oc2cc(O)ccc21` reads 12.6 ± 0.23; that for `Cc1ccc2nc(NC(=O)c3cccc4ccccc34)sc2c1`, 4.94 ± 1.5; that for `Cc1ccc(O)c(NC(=O)c2cc(-c3ccc(F)cc3)on2)c1`, 15.9 ± 0.37.
The result for `CCCCNC(=O)c1cc(-c2cccs2)on1` reads 9.51 ± 1.7; that for `COc1ccc(C(=O)Nc2nnc(-c3cccs3)s2)cc1`, 0.956 ± 0.85.
The result for `COc1cccc(/C=N/NC(=O)c2ccc(NC(=O)c3ccc(C)cc3)cc2)c1O` reads 86.3 ± 12; that for `Cc1cc(C)nc(Nc2nc(-c3ccc(O)c(O)c3)cs2)n1`, 13.9 ± 9.7.
As for `Cc1cc(C)nc(/N=C(\N)Nc2ccc(OCc3ccccc3)cc2)n1`, the “XBP1-RLuc splicing reporter activation” value was 78.3 ± 5.3.
Turning to `Cc1ccc(O)c(NC(=S)NC(=O)/C=C/c2ccco2)c1`, the “XBP1-RLuc splicing reporter activation” value came out at 1.05 ± 0.43.
`COCCNC(=O)c1cc(-c2cccs2)on1`: the “XBP1-RLuc splicing reporter activation” value worked out at 6.38 ± 1.2.
The value for `COc1ccccc1-c1cc(C(=O)Nc2cc(C)ccc2O)no1` was 7.78 ± 1.3.
For the molecule `Cc1ccc(O)c(NC(=O)CN(C)S(=O)(=O)c2ccc(Cl)cc2)c1`, the “XBP1-RLuc splicing reporter activation” value came to 15.1 ± 3.3.
The result for `CCOc1ccc2nc(NC(=O)c3ccn(C)n3)sc2c1` reads -1.23 ± 2; that for `Fc1ccc(-c2nnc3ccc(N4CCN(c5ccccn5)CC4)nn23)cc1`, 38.3 ± 2.6; that for `Cc1ccc(O)c(NC(=O)c2cc(-c3cccs3)on2)c1`, 22.7 ± 1.2.
The result for `COc1ccccc1/C=N/Nc1nc(-c2ccccc2)cc(=O)[nH]1` reads 7.58 ± 1.9; that for `Nc1ccc(-c2nc3cc(N)c(Cl)cc3[nH]2)cc1`, 16 ± 1; that for `COc1ccc(/C=C(\C#N)c2nc(-c3ccco3)cs2)cc1O`, 4.32 ± 0.33.
As for `O=C(CCc1ccccc1)Nc1ccc(Cl)cn1`, the “XBP1-RLuc splicing reporter activation” value was found to be 0.292 ± 0.79.
